Active and inactive are the calls of the source. Rule for the calls: active = hit-call score of the fitted dose curve at least 0.9, where 1 is the maximum; inactive = score below 0.9.

Sequence of Signal transducer and activator of transcription 3 (Homo sapiens) (P40763 whole entry, looked up): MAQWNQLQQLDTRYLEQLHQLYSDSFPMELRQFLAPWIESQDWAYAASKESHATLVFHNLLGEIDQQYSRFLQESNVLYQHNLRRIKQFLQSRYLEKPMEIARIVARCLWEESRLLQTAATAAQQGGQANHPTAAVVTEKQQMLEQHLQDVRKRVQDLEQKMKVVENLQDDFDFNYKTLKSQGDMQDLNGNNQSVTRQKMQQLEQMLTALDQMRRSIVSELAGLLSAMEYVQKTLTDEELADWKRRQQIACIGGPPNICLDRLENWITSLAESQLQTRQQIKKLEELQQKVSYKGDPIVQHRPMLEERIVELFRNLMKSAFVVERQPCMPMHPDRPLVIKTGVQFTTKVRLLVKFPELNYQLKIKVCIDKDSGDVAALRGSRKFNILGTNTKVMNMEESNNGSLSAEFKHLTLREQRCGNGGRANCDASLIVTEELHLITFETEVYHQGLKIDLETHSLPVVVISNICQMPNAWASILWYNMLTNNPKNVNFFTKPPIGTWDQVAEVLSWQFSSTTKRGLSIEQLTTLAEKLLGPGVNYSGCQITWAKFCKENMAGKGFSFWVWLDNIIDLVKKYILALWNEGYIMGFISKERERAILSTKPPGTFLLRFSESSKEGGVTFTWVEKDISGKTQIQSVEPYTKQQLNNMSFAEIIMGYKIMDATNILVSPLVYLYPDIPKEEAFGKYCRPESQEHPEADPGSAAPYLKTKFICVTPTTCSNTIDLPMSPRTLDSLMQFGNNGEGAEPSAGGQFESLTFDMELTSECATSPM

Read-out in this test: Signal transducer and activator of transcription 3 (Homo sapiens) (UniProt P40763)
Description: LTEA_HepaRG_STAT3: Life Technologies and Expression Analysis (LTEA) Assay for Signal transducer and activator of transcription (STAT3) using HepaRG (AID 2283529). The note with it: mRNA level, 48 h; actives raise or lower the signal. The protocol: LTEA_HepaRG is a cell based, multiplexed-readout assay that uses HepaRG, a human liver cell line, with measurements taken at 48 hours after chemical dosing on a 96-well plate.LTEA_HepaRG_STAT3 is one of 102 assay component(s) measured in the LTEA HepaRG cell culture assay. It is a marker of Cell proliferation, survival, death.Data from the assay component LTEA_HepaRG_STAT3 was analyzed into 1 endpoint. This assay endpoint, LTEA_HepaRG_STAT3, was analyzed with bidirectional fitting relative to DMSO as the negative control and baseline of activity. Using a type of inducible reporter, measures of mRNA induction for gain or loss-of-signal activity can be used to understand regulation of transcription factor activity. To generalize the intended target to other relatable targets, this assay endpoint is annotated to the dna binding intended target family, where the subfamily is stat protein.
A total of 1060 chemcials from the ToxCast library were tested in eight-point concentration-response experiments. Cell culture and cytotoxicity assays were conducted at Thermo Fisher Scientific's Custom Services facility (Madison, WI). A single lot of human HepaRG cells (Thermo Fisher Scientific, Frederick, MD) was used for the cell culture experiments. 96-well format collagen type I coated plates of human HepaRG cells were prepared using established methods. Briefly, cryopreserved HepaRG cells were thawed, plated at a density of approximately 100,000 cells/well in HepaRG Thaw, Plate, and General Purpose media (HPRG770, Thermo Fisher Scientific), and incubated for 48 hours. 0.5% DMSO was selected as vehicle control to balance the requisite need of DMSO in HepaRG cultures to maintain differentiation (for example, baseline metabolism, proportions of hepatocytes vs. cholangiocytes), while enabling further hepatic receptor pathway activation (for example, PXR and CAR) in response to chemical exposure. 48 hours after plating, the culture medium was replaced with HepaRG Serum-Free Incudtion Media. Cells were exposed to each test chemical in duplicate and maintained in CO2 incubators for another 48 hours. Chemical plates were thawed to room temperature and 200x concentrations of treatment groups were prepared. 8-point conentration-reponse curves were made with the highest exposure at 100 uM, followed by half-log dilutions, all in 0.5% DMSO. Each test plate contained variouse controls, induction positive controls (1mM phenobarbital), cytotoxicity positive controls ([…] aflatoxin B1), vehicle controls (0.5% DMSO), and total lysis controls (0.5% DMSO). Cell morphology images were taken using an Essen IncuCyte FLR automated microscope, with six 96-well plates imaged in about 24 minutes. Images were captured and exported and JPEG files. Spent culture media was transfered to black-well plates for the LDH assay, and remaining media was sorted at -80 C for later use. Cells were treated with RLT buffer and frozen until shipped for gene expression analysis. Total RNA was isolated from the cell suspension in 75 uL of Buffer RLT (Qiagen, Germantown, MD 20874) by Quintiles/Expression Analysis (Durham, NC) using a custom isolation procedure. Total RNA from each plate well was transferred to a preamplification plate. Fluidigm's 96.96 Dynamic ArrayTM (Fluidigm, Amsterdam, the Netherlands) technology was used for gene expression analyses by quantitative reverse transcription polymerase chain reaction (qRT-PCR, performed by Quintiles/Expression Analysis, Durham, NC)89. Standard TaqManTM Assays (Applied Biosystems/ThermoFisher Scientific, Foster City, CA) were used to assess the expression of 93 genes selected based on their selectivity and sensitivity to important hepatic receptors known to be modulated by environmental chemicals; importance in human hepatocyte functionality; and hepatotoxicity. […]
As for `Cc1cc(C)cc(C)c1`, the result was inactive.

As to `CC(C)O.CC(C)O.OCCN(CCO)CCO.OCCN(CCO)CCO.[Ti]`, the molecule was classed as inactive.

Regarding `O=C(N[C@H]1CN2CCC1CC2)c1ccc2c(c1)OCCO2`, the call was inactive.

`COc1ccccc1N`: the call was inactive.

In the case of `OCCN(CCO)CCO`, the molecule was called inactive.

For the molecule `Oc1c(Cl)cc(Cl)cc1Cl`, the call was inactive.

For `CC(C)(C)c1ccccc1O`, the molecule was classed as inactive.

As for `O=C(O)C1(c2ccc3c(c2)OC[C@H](Cc2ccc(-c4ccccc4)cc2)[C@H]3O)CCCC1`, the result was inactive.

In the case of `N#Cc1cccnc1`, the outcome was inactive.

`Oc1cc(Cl)c(Cl)cc1Cl`: the molecule was called inactive.

`Clc1cccc(Cl)c1Cl`: the molecule was classed as inactive.

For the molecule `Clc1cccc(Cl)c1`, the molecule was classed as inactive.

For `CN(C)C(=S)S`, the molecule was classed as inactive.

Consider `CCCCCCCCCCCCc1cccc(S(=O)(=O)O)c1`, for which the result was inactive.

Source of the values: PubChem BioAssay (EPA / NIEHS).
